Screens from PubChem.
NPC1 promoter act: activators of NPC1 promoter. Huh7 NPC1 promoter luciferase reporter, 24 h. Potency, µM (titrated, usually from 9.22 µM), inactives show top-dose activation, most hits filed as activators. actives 2.4% (n = 320,000). AID 485313; further: % of control where 0% means no effect; nearly all actives have a fitted effect of over 60% in size
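Stably transfected Huh7 (NPC1 promoter→luciferase), 1500 cells/well in Opti-MEM + 10% FBS, 2 h settle, then compound 24 h at 37 °C. Luminescence after 10 min with Amplite reagent.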
SMN2 splice enh: enhancers of SMN2 splice variant expression | HEK293 SMN2-luciferase splicing reporter, luminescence, 30-36 h | Potency, µM (top dose mostly 46.1 µM), without a hit: at the highest dose activity change, positive = activation, hits mostly activators | actives 2.8% (n = 210,000) | AID 1458; further: % of control where 0% means no effect; nearly all actives have a fitted effect of over 55% in size
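HEK293 cells carry an SMN2 […]–luciferase reporter in which exon 7 inclusion puts luciferase in frame. Cells were plated 10-12 h before compound addition, then incubated 30-36 h at 37C. ONE-Glo luminescence was read; sodium butyrate at 4.5 mM final served as control.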
ELG1 genotox: genotoxicity induction in ELG1-luciferase HEK293T cells | AID 504466 | actives 1.3% (n = 330,000) | HEK293T ELG1-luciferase reporter, luminescence, 16 h | Potency, µM (titrated, usually from 46 µM), without a hit: at the top dose activity change, positive = activation, most hits filed as activators; further: % of control where 0% means no effect; nearly all actives have a fitted effect of over 60% in size
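Genotoxicity was scored as increased ELG1-luciferase reporter signal, measured by ONE-Glo luminescence (30 min, room temperature). Compound or vehicle exposure of the HEK293T reporter cells lasted 16 hr at 37°C.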
FLuc modulator: firefly luciferase modulation, counter-screen for miR-21 project; P08659; purified FLuc, Km substrates, luminescence inhibition; Potency, µM (doses to about 57.5 µM), inactives show at the highest dose activity change, negative = inhibition, usual class: inhibitors; actives 6.9% (n = 360,000); AID 588342;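 further: plate controls were vehicle for no effect and reference inhibitor for full effect; nearly all actives have a fitted effect of over 55% in size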
Target sequence (P08659 whole entry, looked up): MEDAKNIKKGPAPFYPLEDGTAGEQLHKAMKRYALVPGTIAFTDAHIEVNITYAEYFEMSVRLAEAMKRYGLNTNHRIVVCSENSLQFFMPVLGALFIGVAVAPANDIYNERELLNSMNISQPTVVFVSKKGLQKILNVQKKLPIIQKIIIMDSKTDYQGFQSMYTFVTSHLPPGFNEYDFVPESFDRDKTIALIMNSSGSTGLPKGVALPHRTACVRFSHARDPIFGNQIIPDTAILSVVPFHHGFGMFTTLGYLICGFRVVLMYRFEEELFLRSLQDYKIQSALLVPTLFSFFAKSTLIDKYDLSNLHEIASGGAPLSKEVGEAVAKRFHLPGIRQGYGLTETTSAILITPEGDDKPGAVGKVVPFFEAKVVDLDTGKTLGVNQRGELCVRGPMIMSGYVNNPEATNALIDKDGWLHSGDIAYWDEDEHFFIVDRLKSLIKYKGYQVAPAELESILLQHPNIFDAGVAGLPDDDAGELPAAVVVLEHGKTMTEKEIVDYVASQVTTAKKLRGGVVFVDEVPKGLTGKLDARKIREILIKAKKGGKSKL
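Purified P. pyralis luciferase, 10 nM final, with Km-level 10 uM D-luciferin and 10 uM ATP in 50 mM Tris acetate pH 7.5, 10 mM Mg acetate, 0.01% Tween-20, 0.05% BSA; 6-point qHTS titration about 60 µM downward; luminescence read.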
Rab9 promoter act: activators of Rab9 promoter. actives 2.8% (n = 320,000). Huh7 Rab9 promoter-luciferase reporter, luminescence, 24 h. AID 485297. Potency, µM (doses to about 9.22 µM), for the others: top-dose activation, negative = inhibition, most hits filed as activators; further: % of control where 0% means no effect; nearly all actives have a fitted effect of over 60% in size
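Luminescence read-out: Huh7 cells stably expressing Rab9-luciferase, treated 24 h with compound at 37 °C, then lysed with luciferase reagent for 10 min at ambient before reading.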
KinaseGlo FLuc: Kinase-Glo luciferase inhibition (counter-screen). Q27757. Kinase-Glo luciferase, ATP luminescence, 8 min. Potency, µM (series often up to 38.3 µM), for inactives: at the highest dose activity change, negative = inhibition, most hits filed as inhibitors. actives 0.28% (n = 200,000); further: on the % scale 0 is the no-effect control and ±100 the full control effect; nearly all actives have a fitted effect of over 60% in size
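Inhibition of Kinase-Glo luciferase light generation was assessed at 10 uM ATP in pH 7.2 imidazole buffer, with luminescence measured after eight minutes at ambient temperature.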
Starred values were filed as active, the others as inactive; ? = inconclusive; · = no result shown; [ ] = dose if it differs, or a comment. Compounds with a hit are over-represented: about 7.5% of the library has one in this group of screens. The call rests on the fitted dose curve; in most records, active means well fitted curve in the direction sought with a large enough effect; inconclusive means small, poorly fitted or top-dose-only effect, or another doubt; inactive means no such curve, though single readings can be large; an effect the other way counts as inactive or inconclusive. Potency means the concentration at half of the fitted maximal effect.

SMILES	NPC1 promoter act	SMN2 splice enh	ELG1 genotox	FLuc modulator	Rab9 promoter act	KinaseGlo FLuc
CCN(C(=O)COC(=O)c1cc([N+](=O)[O-])ccc1N1CCOCC1)c1ccccc1	-13.0%	·	2.6%	1.7%	-0.2%	·
COc1ccc(-n2c(=O)cnc3cnc(Oc4ccccc4)nc32)cc1	·	-1.5%	·	·	·	-1.9%
Cc1ccc(NC(=O)/C(C#N)=C/c2ccc(-c3ccc(Cl)c(C(=O)O)c3)o2)cc1C	·	-5.9%	·	3.79µM*	·	·
C/C(=N/NC(=O)c1cccs1)c1c(C)[nH]n(-c2nc3ccccc3s2)c1=O	2µM*	11.2µM*	?	0.601µM*	2µM*	10µM*
Cn1ccnc1SCC(=O)Nc1ccccc1	1.3%	6.2%	1.8%	-15.2%	-1.4%	-4.0%
Cc1ccc(CN2CCc3nc(N4CCN(c5ccccc5F)CC4)ncc3C2)s1	·	·	·	-6.2%	·	·
Nc1c(-c2ccccc2)cnn1-c1cccc([N+](=O)[O-])c1	?	19.5%	?	15.1µM*	?	-2.9%
CC(=O)Nc1ccc(C(=O)N/N=C/c2cccnc2)cc1	-2.2%	-95.5%[1.84 µM]	2.0%	10.1%	-0.1%	-1.3%
CNc1cc(CSc2ccc(Cl)cc2)nc(C)n1	?	?	18.2%	16.9µM*	2.24µM*	1.2%
COc1ccccc1NC(=O)C1=C(C)Nc2nnnn2C1c1cc(Br)c(O)c(OC)c1 (stereo not given)	·	2.3%	·	-3.3%	·	·
O=C(CNS(=O)(=O)c1ccc(Cl)c(C(F)(F)F)c1)NC1CCCCCC1	-7.6%	·	6.3%	1.2%	-0.7%	·
COc1cc(/C=C2\SC(N)=NC2=O)ccc1O	1.5%	·	-22.3%	?	-3.9%	·
COc1ccc(C(=O)NNC(=S)NC(=O)c2cc(-c3ccccc3)nc3ccccc23)cc1	-1.5%	-14.1%	-4.9%	12µM*	2.7%	-2.3%
Cc1cc(C)c2c(=O)n(CC(=O)Nc3ccc(Br)c(C)c3)sc2n1	0.7%	·	0.2%	8.49µM*	0.2%	·
COc1ccc2oc(=O)c(C(=O)N3CCN(c4cc(Cl)ccc4Cl)CC3)cc2c1	·	2.0%	·	-13.3%	·	·
O=S(=O)(c1ccc(N2CCN(Cc3ccccc3)CC2)nc1)N1CCCC1	-2.2%	·	-2.2%	1.3%	-1.7%	·
Cc1cc(C(=O)Cn2ncc(Cl)c(Cl)c2=O)c(C)n1CC(F)(F)F	-8.4%	?	-14.6%	15.1µM*	12.9%	0.9%
Cn1ccnc1SCC(=O)Nc1ccc2ccccc2c1	1.26µM*	6.31µM*	1.3µM*	5.36µM*	1.58µM*	0.2%
COc1ccc(-c2nc(Cc3ccc(Cl)cc3)no2)cc1OC	8.9%	-14.3%	7.4%	-1.8%	0.9%	-0.5%
O=C1/C(=C/c2cccc([N+](=O)[O-])c2)CSc2ccc(Cl)cc21	-1.0%	·	6.9%	-13.4%	-2.6%	·
COc1ccc(-c2nnn(Cc3ccccc3F)n2)cc1	3.55µM*	15.8µM*	?	10.7µM*	3.16µM*	0.0%
COCCCN1CC(=O)N2C(c3cccc(OC)c3OC)c3[nH]c4ccccc4c3C[C@H]2C1=O (stereo not given in full)	0.4%	·	5.6%	3.6%	-0.3%[1.84 µM]	·
COC(=O)c1ccc(NC(=O)CC2C(=O)N(c3ccc(F)cc3)C(=O)N2Cc2ccc(OC)cc2)cc1 (stereo not given)	·	·	·	4.7%	·	·
Cc1cnc(NCCc2ccccc2)s1	19.5%	·	4.9%	?	15.0%	·
CC(C)c1ccc(O)c(NC(=S)NC(=O)c2ccc3c(c2)OCO3)c1	2.24µM*	·	21.9%	6.75µM*	?	·
SMILES	NPC1 promoter act	SMN2 splice enh	ELG1 genotox	FLuc modulator	Rab9 promoter act	KinaseGlo FLuc
COc1ccc(CNC(=O)c2cc3c(s2)CS(=O)C3)cc1 (stereo not given)	1.1%	-11.9%	5.5%	1.7%	4.0%	-3.8%
O=C(NCCc1ccccn1)c1ccc(OC2CCN(CCc3ccccc3)CC2)cc1	3.16µM*	·	?	19µM*	2.82µM*	·
CCN(C(=O)COC(=O)c1cc(-c2ccc3cc(OC)ccc3c2)nc2ccccc12)C1CCS(=O)(=O)C1 (stereo not given)	0.891µM*	?	12.3%	0.849µM*	0.355µM*	-16.2%
Cc1cccc(-n2ncc3c(N4CCCc5ccccc54)ncnc32)c1	2.82µM*	12.6µM*	2.31µM*	5.36µM*	2µM*	-3.1%
O=C(NC(=S)Nc1cccc(NC(=S)NC(=O)c2ccco2)n1)c1ccco1	0.9%	-6.5%	3.8%	-4.3%	2.2%	1.7%
O=C(Nc1nc2ccccc2[nH]1)c1ccccc1	?	3.98µM*	0.517µM*	1.51µM*	1.58µM*	11.2µM*
Cc1nc(/C(N)=N/OC(=O)c2ccccc2Cl)c(C(F)(F)F)o1	?	·	?	10.7µM*	?	·
O=C(Nc1cccc(S(=O)(=O)NC2=NCCC2)c1)c1c(F)cccc1Cl	0.7%	·	0.0%	-0.9%	1.0%	·
N#Cc1ccccc1COC(=O)c1ccc2c(c1)OCCO2	6.0%	·	17.6%	13.5µM*	25.3%	·
O=C(NCc1ccccc1F)c1sc2ncccc2c1-n1cccc1	·	·	·	-7.7%	·	·
Cc1cc(NC(=O)CSc2cn(CCNC(=O)c3ccccc3)c3ccccc23)no1	-0.8%	-21.7%	-10.0%	19µM*	-6.3%	15.3%
COC(=O)c1ccc(NC(=O)c2ccc(NS(=O)(=O)c3cccc4cccnc34)cc2)cc1	0.8%	·	4.4%	16.9µM*	1.1%[1.84 µM]	·
Nc1c(Cl)cc(Cl)cc1Cl	·	-5.6%	·	·	·	·
CCn1c(SCC(=O)Nc2cc(C(C)(C)C)nn2-c2ccccc2)nnc1-c1cccs1	-7.3%	-27.0%	-2.9%	1.5%	-13.8%	1.2%
Cn1c(=NC(=O)CCl)sc2ccccc21	-46.5%	-79.7%	?	-13.8%	-50.5%	-3.1%
COc1ccc2c(CC(=O)Nc3ccc(OC)c(S(=O)(=O)N4CCOCC4)c3)coc2c1	2.0%	3.1%	13.9%	16.9µM*	-1.2%	-3.6%
COc1ccc2nc3c(cc2c1)c(NC(=O)c1cccs1)nn3CC(C)C	-2.8%	13.4%	-1.4%	7.57µM*	19.1%	-1.2%
COc1cccc(C(=O)/C=C/Nc2ccc(S(=O)(=O)Nc3cccc(C(C)=O)c3)cc2)c1	-9.0%	-45.3%	-18.1%	-1.2%	-3.8%	4.1%
O=C(COC(=O)c1ccco1)Nc1ccccc1	-1.6%	12.2%	-1.5%	?	-3.9%	-3.0%
COC(=O)c1cccc(NC(=O)c2cccc(OC)c2)c1	·	?	·	12µM*	·	?
O=C(/C=C\C=C/c1ccc2c(c1)OCO2)N1CCCCC1	·	?	·	·	·	-8.2%[17.1 µM]
Cc1onc(-c2ccc(Cl)cc2Cl)c1-c1csc(COc2ccccc2)n1	-0.8%	·	-3.9%	-1.6%	-3.2%	·
Fc1ccccc1Cn1nnc(-c2ccc3c(c2)OCO3)n1	2µM*	12.6µM*	?	2.13µM*	1.12µM*	-2.8%
COc1ccccc1OCCSc1nc2ccccc2n1CCO	1.1%	·	-1.1%	16.9µM*	1.4%	-2.9%
O/N=C/c1ccc(OCc2ccccc2F)c(Cl)c1	?	7.94µM*	5.17µM*	2.69µM*	1.58µM*	-4.4%
